This is a sample that favours compounds with a hit; in the whole collection about 7.9% have one here.
KB-V1 MDR tox = KB-V1 MDR subline cytotoxicity; KB-V1 MDR cells viability, CellTiter-Glo, 72 h; 3.4% of 400,000 active; Potency, µM (top dose mostly 46.1 µM), usual class: cytotoxic; also: % is scaled to controls: 0 for no effect and ±100 for the full control effect; nearly all actives have a fitted effect of over 60% in size
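Compound-treated KB-V1 multidrug-resistant cells, 72 h, 37 degrees C; viability by CellTiter-Glo. Fitted qHTS curves give the values.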
HT1080 IDH1KD tx = toxicity to HT-1080 IDH1 knockdown cells (counter line) | 2% of 360,000 active | Potency, µM (top dose mostly 46.1 µM), for the others: at the top dose activity, negative = toxicity, usual class: cytotoxic | HT-1080 IDH1 knockdown viability, ATP luminescence, 48 h;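 also: 0% = DMSO wells and -100% = cell-free medium wells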
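CellTiter-Glo luminescence after 48 h compound exposure at 37 degrees C of IDH1-knockdown HT-1080 cells in 5% FBS RPMI. %Activity scaled between DMSO wells and cell-free media wells, with curves fitted and assigned curve classes.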
HT1080NT lethal = kills 2HG-producing HT-1080-NT fibrosarcoma cells | HT-1080-NT fibrosarcoma viability, CellTiter-Glo ATP luminescence, 48 h | Potency, µM (titrated, usually from 46.1 µM), for inactives: at the highest dose activity, negative = less viability, actives largely listed as cytotoxic | 1.6% of 360,000 active | AID 686970;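 also: NT is the 2HG producing partner of a matched IDH1 knockdown line; 0% = DMSO-treated cells and -100% = media-only wells without cells; nearly all actives have a fitted effect of over 55% in size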
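Compounds were tested in concentration-response format on HT-1080-NT cells for 48 hours at 37 degrees C. Cell viability came from CellTiter-Glo luminescence; curves were classified by r2, response magnitude and activity.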
MCF10A rereplic = inducers of DNA re-replication in MCF 10A breast cells; MCF 10A DNA re-replication, Hoechst nuclear intensity, 48 h; Potency, µM (top dose mostly 46.1 µM), for the others: top-dose activity, positive = re-replication, usual class: activators; 2.9% of 350,000 active; AID 624296; also: % of control where 0% means no effect; nearly all actives have a fitted effect of over 50% in size
SW480 rerep = inducers of DNA re-replication in SW480 colon cancer cells | Potency, µM (doses to about 46.1 µM), for the others: top-dose re-replication activation, hits mostly activators | AID 624297 | SW480 DNA re-replication, Hoechst DNA content imaging, 48 h | 1.8% of 340,000 active; also: % of control where 0% means no effect; nearly all actives have a fitted effect of over 55% in size
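SW480 cells exposed to compounds for 48 hr at 37 C, 5% CO2, then Hoechst-stained 40 min. Nuclear DNA content imaged by fluorescence scanning (405 nm excitation, 500-530 nm emission); re-replication scored as increased high-intensity nuclei.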
KB-3-1 tox = kills parental KB-3-1 adenocarcinoma cells. 1.4% of 400,000 active. KB-3-1 viability, CellTiter-Glo ATP luminescence, 72 h. AID 1347075. Potency, µM (highest dose often 46.1 µM), most hits filed as cytotoxic; also: % is scaled to controls: 0 for no effect and ±100 for the full control effect; nearly all actives have a fitted effect of over 60% in size
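KB-3-1 parental drug-naive adenocarcinoma cells in DMEM/10% FBS, incubated 72 h at 37 C with pin-transferred compounds across a concentration series. Viability by CellTiter-Glo luminescence; concentration-response curves fitted after normalization.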
The depositor's hits bear a star; i = inactive; ? = inconclusive; / = no result given; [ ] = dose if it differs, or a comment. Calls follow the shape of the dose curve; as a rule, active = well fitted curve in the direction sought with a large enough effect; inconclusive = small, poorly fitted or top-dose-only effect, or another doubt; inactive = no such curve, though single readings can be large; an effect the other way counts as inactive or inconclusive. Potency is read from the fitted curve at half-maximal effect.

SMILES | KB-V1 MDR tox | HT1080 IDH1KD tx | HT1080NT lethal | MCF10A rereplic | SW480 rerep | KB-3-1 tox
Nc1nnc(SCC(=O)OCC(=O)NC2CCCCC2)s1 | ? | 13.7% | 1.5% | 4.5% | -7.9% | i
O=c1cc(CSc2ccccc2)[nH]c2ccc(F)cc12 | i | / | / | / | / | i
O=C(/C=C/c1ccccc1)Nc1cc(S(=O)(=O)N2CCOCC2)ccc1N1CCOCC1 | i | -4.1% | -5.3% | -0.5% | ? | i
OCCCn1c(-c2ccccc2)nc(=S)c2c1CCCC2 | i | -7.2% | -5.2% | 0.0% | -10.8% | i
Cn1c(SSc2ccc(-c3cccnc3)n2C)ccc1-c1cccnc1 | ? | 11.6µM* | 10.3µM* | 204.2% | ? | ?
O=C(c1ccc2c(=O)n(Cc3ccco3)c(=S)[nH]c2c1)N1CCN(Cc2ccccc2)CC1 | 20.6µM* | ? | -23.3% | ? | 0.7% | ?
COc1cccc(NC(=O)CN(C)C(=O)CC2Sc3ccccc3NC2=O)c1 (stereo unspecified) | 23.1µM* | -10.7% | 3.0% | 2.1% | 3.0% | i
CC(C)Oc1ccccc1C1CC(=O)Nc2cc3c(cc21)OCCO3 (stereo unspecified) | ? | 0.708µM* | 1µM* | ? | 1.64µM* | ?
CC(C)C[C@H]1CN([C@@H](CC(C)C)CN2CCCC2CN2C(=S)NC[C@@H]2Cc2ccccc2)C(=S)N1CC1CCCCC1 (stereo partly specified) | ? | 16.4µM* | -28.7% | / | / | i
Cc1ccc(S(=O)(=O)N(CC(=O)N/N=C/c2cccc(Cl)c2)c2cccc3cccnc23)cc1 | ? | 15.6% | 16.6% | ? | 16.4µM* | ?
CCS(=O)(=O)c1ccc(OC)c(N=Nc2ccc(O)c3ncccc23)c1 | ? | 8.2µM* | ? | -9.6% | ? | ?
COc1ccccc1C(=O)Nc1ccc2c(c1)OCCO2 | i | -9.5% | -18.4% | 17.5% | -3.1% | i
CC(C)(C)n1nnnc1C(c1cccs1)N(Cc1ccc(Cl)cc1)CC1CCCO1 (stereo unspecified) | i | ? | -25.7% | ? | 11.3% | 23.1µM*
COc1ccc(-n2nc3c(c2NC(=O)C(C)Cl)CSC3)cc1 (stereo unspecified) | i | 0.0% | 2.1% | 14.1% | 2.4% | i
Cc1cc(C)nc(N/N=C/c2cccc3ccccc23)n1 | 18.4µM* | 3.6% | 14.0% | -5.5% | 4.2% | i
COc1ccc(-c2cc(-c3ccccc3)nc(SCC(=O)Nc3ncc(C)s3)c2C#N)cc1 | 9.2µM* | 0.3% | 1.7% | 23.3% | 9.4% | i
O=C(Cc1ccc(Cl)cc1Cl)Nc1cccc(S(=O)(=O)Nc2ccccc2F)c1 | 20.6µM* | -25.5% | -0.5% | ? | -2.5% | ?
COc1cc(/C=N/NC(N)=S)ccc1OCC(=O)Nc1ccc(C)c(C)c1 | i | -16.1% | -18.3% | 14.6µM* | ? | i
CC1CCCCC1NC(=O)/C(C#N)=C/c1ccccc1F (stereo unspecified) | i | 18.4µM* | ? | 14.6µM* | ? | i
Cc1ccccc1OCCC(=O)Nc1ccc(Cl)cc1F | i | -1.0% | -2.5% | -5.7% | ? | i
Cc1ccc(-n2ncc3c(N4CCCC4)ncnc32)c(C)c1 | i | -3.4% | -2.4% | 9.2% | -3.1% | i
COc1ccc(-n2ncc3c(N4CCN(c5cccc(C)c5)C(C)C4)ncnc32)cc1 (stereo unspecified) | ? | / | / | / | / | 20.6µM*
Cc1csc2nc(-c3ccc(NS(=O)(=O)c4cccc(F)c4)cc3)cn12 | i | / | / | / | / | i
CCCCCn1nc(C(=O)OCC(=O)c2c(N)n(C)c(=O)n(C)c2=O)c2ccccc2c1=O | i | -0.2% | 0.6% | 0.0% | -5.7% | i
Cc1ccc(/C=N/NC(=O)c2ccc3ccccc3c2)s1 | ? | 2.31µM* | ? | 4.61µM* | 4.11µM* | 5.8µM*
SMILES | KB-V1 MDR tox | HT1080 IDH1KD tx | HT1080NT lethal | MCF10A rereplic | SW480 rerep | KB-3-1 tox
COc1ccc(C2=Nn3c(nnc3-c3ccc(OC)cc3)SC2)cc1 | 1.3µM* | ? | ? | 0.92µM* | 1.84µM* | 0.651µM*
COc1ccc(NC(=O)COc2ccc(N(C)S(=O)(=O)c3ccc(Cl)cc3)cc2)cc1OC | 0.92µM* | -28.2% | -6.6% | 13.7% | 1.3% | 20.6µM*
CCCc1cc(NCCCN2CCOCC2)n2c(nc3ccccc32)c1C#N | i | 5.5% | 4.7% | 20.6µM* | 1.8%[9.22 µM] | i
OC1c2c(F)cccc2N=C2CCCCCN21 (stereo unspecified) | i | 5.6% | 7.6% | / | / | i
CCc1nc2ccccc2[nH]1 | i | 12.3% | 4.1% | -7.6% | -3.6% | i
O=[N+]([O-])c1ccc(N2CCN(c3ccc(O)cc3)CC2)cn1 | ? | ? | ? | 23.9% | 12.4% | i
CCCCNS(=O)(=O)c1ccc(NS(=O)(=O)c2c(C)cc(C)cc2C)cc1 | i | ? | ? | 4.61µM* | ? | i
COc1ccc(S(=O)(=O)N2CCCCCC2)cc1C(=O)NCc1ccco1 | i | -19.3% | -2.4% | 7.7% | 3.5% | i
C#CCN(C[C@@H]1[C@@H](OC(=O)NCc2ccco2)[C@@H](OC(=O)NCc2ccco2)Cn2c(=O)n(CCCCCC)c(=O)n21)S(=O)(=O)c1ccc(C)cc1 | i | -5.8% | -2.8% | / | / | ?
CCCCn1c(-c2nonc2N)nc2ccccc21 | ? | -25.6% | -5.0% | ? | ? | ?
Clc1ccccc1OCCCCn1ccnc1 | i | 4.7% | 7.9%[9.24 µM] | -1.4% | -6.4% | i
COC(=O)c1cccc(NC(=O)c2ccc(S(=O)(=O)N(C)c3ccccc3OC)cc2)c1 | ? | -28.2% | -0.4% | / | / | i
CCOC(=O)c1c(CN(C)C)n(C)c2ccc(OC(C)=O)cc12 | i | 7.6% | 9.2% | 1.9% | -0.6% | i
COc1cc(Cl)c(C)cc1NC(=O)c1ccccc1NC(=O)CN1CCOCC1 | ? | 12.4% | 15.9% | 2.2% | -0.5% | i
CCOC(=O)C1(Cc2cccc(OC)c2)CCN(Cc2cc(OC)ccc2OC)CC1 | i | ? | -3.2% | ? | 23.1µM* | i
CC(=O)Oc1cc(C)c(OC(C)=O)c2ccccc12 | / | / | / | ? | 26.6µM* | /

Source: PubChem (National Center for Advancing Translational Sciences (NCATS))
